{
  "source": "the supplement of paper PMC10037445",
  "key": {"RAW-Dual [1]": {"system": "RAW-Dual", "assay": "IRF Lucia reporter activity, fold change vs agonist alone; cytotoxicity flag (confluency mask): not cytotoxic; higher = enhanced IRF activity", "method_in_brief": "(§1)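 Library stock was pin-tooled at 50 nL into 384-well plates of RAW-Dual macrophages (50,000 cells/well, DMEM), followed 1 h later by a PRR agonist, and the cells were kept at 37 °C, 5% CO2. Supernatant collected after 20 hours was read for IRF by QuantiLuc luminescence and for NF-κB by QuantiBlue absorbance at 620 nm. Reporter activity is fold change over agonist-alone wells, and a well counted as cytotoxic when its IncuCyte confluency was below 70% of agonist controls in both mask sets.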"}, "RAW-Dual [2]": {"system": "RAW-Dual", "assay": "IRF Lucia reporter activity, fold change vs agonist alone; higher = enhanced IRF activity", "conditions": "cytotoxicity flag (confluency mask): not cytotoxic, agonist: MPLA (TLR4) […]", "method_in_brief": "as §1"}, "RAW-Dual [3]": {"system": "RAW-Dual", "assay": "IRF Lucia reporter activity, fold change vs agonist alone; cytotoxicity flag (confluency mask): cytotoxic (confluency <70% of control); higher = enhanced IRF activity", "method_in_brief": "as §1"}, "[4]": {"conditions": "agonist: 3'3'-cGAMP (STING) 10 ug/mL"}, "[5]": {"conditions": "library stock concentration (final ~1000-fold dilution): 10 mM"}},
  "note": "Several values for one entry are separate records, joined by “and”; a condition that tells them apart may be missing. Equal values may be shown once. In all, about 2,900 compounds were measured (“IRF Lucia reporter activity, fold change vs agonist alone”: median about 0.9, highest 2% from about 2.8 on). Shown is part of a subset that was picked to be rich in the highest values.",
  "data": [
    {"smiles": "CC(N)C1CCC(C(=O)Nc2ccncc2)CC1.Cl.Cl", "note": "(stereo not given) (library stock concentration (final ~1000-fold dilution): 10 mM)", "values": [
      {"measurement": "IRF Lucia reporter activity", "setting": "RAW-Dual [1]; [4]", "result": 0.926},
      {"measurement": "IRF Lucia reporter activity", "setting": "RAW-Dual [1]; agonist: LPS (TLR4) 0.1 ug/mL", "result": 0.81}
    ]},
    {"smiles": "CC(N)C1CCC(C(=O)Nc2ccncc2)CC1.Cl.Cl", "note": "(stereo not given)", "values": [
      {"measurement": "IRF Lucia reporter activity", "setting": "RAW-Dual [2]; [5]", "result": 0.773}
    ]},
    {"smiles": "Nc1ccc(-c2cccc(C(=O)Nc3cnc4nc(N5CCOCC5)oc4c3)n2)cn1", "note": "(library stock concentration (final ~1000-fold dilution): 10 mM)", "values": [
      {"measurement": "IRF Lucia reporter activity", "setting": "RAW-Dual [1]; [4]", "result": 0.717},
      {"measurement": "IRF Lucia reporter activity", "setting": "RAW-Dual [1]; agonist: LPS (TLR4) 0.1 ug/mL", "result": 1.48}
    ]},
    {"smiles": "Oc1cccc(-c2nc(N3CCOCC3)c3oc4ncccc4c3n2)c1", "values": [
      {"measurement": "IRF Lucia reporter activity", "setting": "RAW-Dual [2]; [5]", "result": 1.42}
    ]},
    {"smiles": "Nc1ccc(C(=O)Nc2cccc(-c3nc(N4CCOCC4)c4oc5ncccc5c4n3)c2)cn1", "note": "(library stock concentration (final ~1000-fold dilution): 10 mM)", "values": [
      {"measurement": "IRF Lucia reporter activity", "setting": "RAW-Dual [1]; [4]", "result": 0.205},
      {"measurement": "IRF Lucia reporter activity", "setting": "RAW-Dual [1]; agonist: LPS (TLR4) 0.1 ug/mL", "result": 3.93}
    ]},
    {"smiles": "Oc1cccc(-c2nc(N3CCOCC3)c3oc4ncccc4c3n2)c1", "note": "(library stock concentration (final ~1000-fold dilution): 10 mM)", "values": [
      {"measurement": "IRF Lucia reporter activity", "setting": "RAW-Dual [1]; [4]", "result": 0.381},
      {"measurement": "IRF Lucia reporter activity", "setting": "RAW-Dual [1]; agonist: LPS (TLR4) 0.1 ug/mL", "result": 1.94}
    ]},
    {"smiles": "Nc1ccc(C(=O)Nc2cccc(-c3nc(N4CCOCC4)c4oc5ncccc5c4n3)c2)cn1", "values": [
      {"measurement": "IRF Lucia reporter activity", "setting": "RAW-Dual [2]; [5]", "result": 3.52}
    ]},
    {"smiles": "O=C(CCCCCCC(=O)N/N=C/c1ccc(N(c2ccccc2)c2ccccc2)cc1)NO", "note": "(library stock concentration (final ~1000-fold dilution): 10 mM)", "values": [
      {"measurement": "IRF Lucia reporter activity", "setting": "RAW-Dual [3]; [4]", "result": 0.0199},
      {"measurement": "IRF Lucia reporter activity", "setting": "RAW-Dual [3]; agonist: LPS (TLR4) 0.1 ug/mL", "result": 0.533}
    ]},
    {"smiles": "Cc1ccc(Oc2ccnc3cc(-c4cnn(C5CCNCC5)c4)ccc23)cc1", "note": "(library stock concentration (final ~1000-fold dilution): 10 mM)", "values": [
      {"measurement": "IRF Lucia reporter activity", "setting": "RAW-Dual [3]; [4]", "result": 0.0554},
      {"measurement": "IRF Lucia reporter activity", "setting": "RAW-Dual [3]; agonist: LPS (TLR4) 0.1 ug/mL", "result": 0.134}
    ]},
    {"smiles": "CCC(C)(Nc1ccnc(-c2c[nH]c3ncccc23)n1)C(=O)NCC(F)(F)F", "note": "(stereo not given) (library stock concentration (final ~1000-fold dilution): 10 mM)", "values": [
      {"measurement": "IRF Lucia reporter activity", "setting": "RAW-Dual [1]; [4]", "result": 0.291},
      {"measurement": "IRF Lucia reporter activity", "setting": "RAW-Dual [1]; agonist: LPS (TLR4) 0.1 ug/mL", "result": 0.35}
    ]},
    {"smiles": "CCC(C)(Nc1ccnc(-c2c[nH]c3ncccc23)n1)C(=O)NCC(F)(F)F", "note": "(stereo not given)", "values": [
      {"measurement": "IRF Lucia reporter activity", "setting": "RAW-Dual [2]; [5]", "result": 0.41}
    ]},
    {"smiles": "Cc1cc(N2CCN(C3CNC(C(=O)N4CCSC4)C3)CC2)n(-c2ccccc2)n1", "note": "(stereo not given)", "values": [
      {"measurement": "IRF Lucia reporter activity", "setting": "RAW-Dual [2]; [5]", "result": 1.02}
    ]},
    {"smiles": "Cc1cc(N2CCN(C3CNC(C(=O)N4CCSC4)C3)CC2)n(-c2ccccc2)n1", "note": "(stereo not given) (library stock concentration (final ~1000-fold dilution): 10 mM)", "values": [
      {"measurement": "IRF Lucia reporter activity", "setting": "RAW-Dual [1]; [4]", "result": 0.982},
      {"measurement": "IRF Lucia reporter activity", "setting": "RAW-Dual [1]; agonist: LPS (TLR4) 0.1 ug/mL", "result": 1.22}
    ]},
    {"smiles": "Cc1ccc2nc(NCCN)c3ncc(C)n3c2c1", "note": "(library stock concentration (final ~1000-fold dilution): 10 mM)", "values": [
      {"measurement": "IRF Lucia reporter activity", "setting": "RAW-Dual [1]; [4]", "result": 2.21},
      {"measurement": "IRF Lucia reporter activity", "setting": "RAW-Dual [1]; agonist: LPS (TLR4) 0.1 ug/mL", "result": 3.5},
      {"measurement": "IRF Lucia reporter activity", "setting": "RAW-Dual [3]; agonist: LPS (TLR4) 0.1 ug/mL", "result": "0.0229 and 0.0291"}
    ]},
    {"smiles": "CCOc1nc2cccc(C(=O)OCc3oc(=O)oc3C)c2n1Cc1ccc(-c2ccccc2-c2nc(=O)o[nH]2)cc1", "values": [
      {"measurement": "IRF Lucia reporter activity", "setting": "RAW-Dual [2]; [5]", "result": 1.16}
    ]},
    {"smiles": "CCOc1nc2cccc(C(=O)OCc3oc(=O)oc3C)c2n1Cc1ccc(-c2ccccc2-c2nc(=O)o[nH]2)cc1", "note": "(library stock concentration (final ~1000-fold dilution): 10 mM)", "values": [
      {"measurement": "IRF Lucia reporter activity", "setting": "RAW-Dual [1]; [4]", "result": 1.04},
      {"measurement": "IRF Lucia reporter activity", "setting": "RAW-Dual [1]; agonist: LPS (TLR4) 0.1 ug/mL", "result": 1.16}
    ]},
    {"smiles": "CNS(=O)(=O)CC1CCC(N(C)c2ncnc3[nH]ccc23)CC1.O=C(O)/C=C\\C(=O)O", "note": "(stereo not given) (library stock concentration (final ~1000-fold dilution): 10 mM)", "values": [
      {"measurement": "IRF Lucia reporter activity", "setting": "RAW-Dual [1]; [4]", "result": 0.106},
      {"measurement": "IRF Lucia reporter activity", "setting": "RAW-Dual [1]; agonist: LPS (TLR4) 0.1 ug/mL", "result": 0.264}
    ]},
    {"smiles": "CC1CN(CC(=O)Nc2ccc3c(c2)Cc2cccc(-c4cc(=O)cc(N5CCOCC5)o4)c2S3)CC(C)O1", "note": "(stereo not given)", "values": [
      {"measurement": "IRF Lucia reporter activity", "setting": "RAW-Dual [2]; [5]", "result": 5.96}
    ]},
    {"smiles": "O=c1cc(N2CCOCC2)oc2c1ccc1ccccc12", "values": [
      {"measurement": "IRF Lucia reporter activity", "setting": "RAW-Dual [2]; library stock concentration (final ~1000-fold dilution): 2 mM", "result": 1.15}
    ]},
    {"smiles": "O=c1cc(-c2cccc3c2Sc2ccccc2S3)oc(N2CCOCC2)c1", "note": "(library stock concentration (final ~1000-fold dilution): 10 mM)", "values": [
      {"measurement": "IRF Lucia reporter activity", "setting": "RAW-Dual [1]; [4]", "result": 0.647},
      {"measurement": "IRF Lucia reporter activity", "setting": "RAW-Dual [1]; agonist: LPS (TLR4) 0.1 ug/mL", "result": 5.22}
    ]},
    {"smiles": "O=c1cc(N2CCOCC2)oc2c(-c3ccc4c(c3)OCCO4)csc12", "note": "(library stock concentration (final ~1000-fold dilution): 10 mM)", "values": [
      {"measurement": "IRF Lucia reporter activity", "setting": "RAW-Dual [1]; [4]", "result": 0.12},
      {"measurement": "IRF Lucia reporter activity", "setting": "RAW-Dual [1]; agonist: LPS (TLR4) 0.1 ug/mL", "result": 0.269}
    ]},
    {"smiles": "O=c1cc(-c2cccc3c2Sc2ccccc2S3)oc(N2CCOCC2)c1", "values": [
      {"measurement": "IRF Lucia reporter activity", "setting": "RAW-Dual [2]; [5]", "result": 6.25}
    ]},
    {"smiles": "O=c1cc(N2CCOCC2)oc2c1ccc1ccccc12", "note": "(library stock concentration (final ~1000-fold dilution): 2 mM)", "values": [
      {"measurement": "IRF Lucia reporter activity", "setting": "RAW-Dual [1]; [4]", "result": 0.778},
      {"measurement": "IRF Lucia reporter activity", "setting": "RAW-Dual [1]; agonist: LPS (TLR4) 0.1 ug/mL", "result": 1.01}
    ]},
    {"smiles": "CC1CN(CC(=O)Nc2ccc3c(c2)Cc2cccc(-c4cc(=O)cc(N5CCOCC5)o4)c2S3)CC(C)O1", "note": "(stereo not given) (library stock concentration (final ~1000-fold dilution): 10 mM)", "values": [
      {"measurement": "IRF Lucia reporter activity", "setting": "RAW-Dual [1]; [4]", "result": 0.508},
      {"measurement": "IRF Lucia reporter activity", "setting": "RAW-Dual [1]; agonist: LPS (TLR4) 0.1 ug/mL", "result": 6.62}
    ]}
  ]
}
